Test results from PubChem BioAssay (NCI).
About 83,000 compounds went through this panel and 20% of them were active in at least one assay; those are over-represented in the sample as a whole.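 48-hour exposure, single concentration, 96-well plates; percent growth endpoint where 0 means no net growth. Active: below 10.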 A number with no mark means an inactive call. Active and inactive are the calls of the source.

Columns and labels:
Test in all cases: NCI-60 one-dose screen, 48 h (100 = growth as untreated, 0 = no growth, -100 = all killed)
Details in all cases: 10 µM unless noted
T-47D breast = system: T-47D breast
BT-549 breast = system: BT-549 breast
MDA-MB-435 melanoma = system: MDA-MB-435 melanoma
SW-620 colon = system: SW-620 colon
MCF7 breast = system: MCF7 breast
HCT-116 colon = system: HCT-116 colon
HCC-2998 colon = system: HCC-2998 colon
KM12 colon = system: KM12 colon

Structure (SMILES)	growth (T-47D breast)	growth (BT-549 breast)	growth (MDA-MB-435 melanoma)	growth (SW-620 colon)	growth (MCF7 breast)	growth (HCT-116 colon)	growth (HCC-2998 colon)	growth (KM12 colon)
Cc1ccc2c(C3C(C#N)=C(N)Oc4cc5ccccc5cc43)cc(=O)oc2c1 (stereo unspecified)	35.9%	47.9%	-48.2% (active)	27.1%	17.9%	15.9%	58.9%	24.1%
c1ccc(CNCCN(CCNCc2ccccn2)Cc2ccc3ccccc3c2)nc1	-4.67% (active)	30.3%	11.4%	13%	3.36% (active)	-9.29% (active)	-18.3% (active)	12.5%
COc1ccc(/C=C/C(=O)c2ccc(-n3cc(CN4CCN(c5cc6c(cc5F)c(=O)c(C(=O)O)cn6C5CC5)CC4)nn3)cc2)cc1OC	28.1%	51%	5.4% (active)	9.41% (active)	16.1%	-39.5% (active)	-39.7% (active)	8.81% (active)
Fc1ccc(Nc2ncnc3ccc(-c4cn[nH]c4)cc23)cc1Cl	-20.2% (active)	58%	79.8%	78.1%	23.3%	51.2%	85%	67.1%
O[C@@H]1CCO[C@H](c2ccc3ccccc3c2)C1	89.4%	105%	106%	105%	103%	96.6%	98.6%	104%
CCCCN(CCCC)c1ccc(C(=N)c2ccc(N(C)C)cc2)cc1	-23.3% (active)	-72.4% (active)	-74.1% (active)	-85.2% (active)	-52.9% (active)	-100% (active)	-47.5% (active)	-50.5% (active)
COc1ccc(Cl)cc1NC(=O)c1cc2c([nH]1)-c1nc(NC(=O)C(C)(C)C)sc1CC2	71.3%	71.7%	91%	62.6%	52.1%	12.4%	96.5%	83.2%
C=C1c2c(Cl)ccc(O)c2C(O)=C2C(=O)[C@]3(O)C(O)=C(C(N)=O)C(=O)[C@@H](N(C)C)[C@@H]3[C@@H](O)[C@H]12	21.8%	-19.7% (active)	12.7%	16.4%	29.8%	2.75% (active)	8.18% (active)	1.27% (active)
COc1cc(C(=O)NNC(=O)c2ccccc2C(=O)O)cc(OC)c1OC	39.5%	58.4%	60.4%	36.9%	30.1%	29%	68.5%	36.9%
C=CC(=O)NC(=O)Nc1ccccc1Cl	65.8%	75.3%	82.4%	53.6%	27.1%	55.5%	110%	96.4%
NC(N)=N/N=C/c1ccc([N+](=O)[O-])cc1	98.7%	85.5%	112%	94.1%	93.1%	90.6%	99.9%	103%
O=S(c1ccccc1)c1ccc2nnnn2n1 (stereo unspecified)	91.7%	98.1%	108%	59.9%	86.3%	60.7%	113%	98.2%
Cc1ccc(NC(=O)CN2CCOCC2)cc1Cl	88.7%	77%	100%	98.5%	91.8%	80.5%	96.8%	103%
COc1ccc(NC(=O)Nc2ccc(-c3ccc(OC)c(OC)c3)nc2C)cc1	60.4%	50.4%	65.2%	64.8%	65.1%	49.4%	83.1%	45.3%
COC(=O)c1oc2c(C(C)=O)c(OCCCN(C)C)ccc2c1C	103%	215%	107%	106%	148%	53.9%	116%	100%
C#C[C@@]1(O)[C@@H](CO)O[C@@H](n2cc(C(F)(F)F)c3c(N)ncnc32)[C@@H]1O	-19.3% (active)	-12.1% (active)	14.7%	4.55% (active)	1.74% (active)	4.15% (active)	3.76% (active)	6.52% (active)

Structure (SMILES)	growth (T-47D breast)	growth (BT-549 breast)	growth (MDA-MB-435 melanoma)	growth (SW-620 colon)	growth (MCF7 breast)	growth (HCT-116 colon)	growth (HCC-2998 colon)	growth (KM12 colon)
ClC1c2ccccc2CCc2ccccc21	74.6%	93.8%	110%	101%	92.1%	72.7%	107%	109%
Fc1cccc(F)c1C#Cc1ccc2cccnc2c1	22.3%	95.6%	107%	90.5%	14.8%	74.6%	68.6%	79.1%
O=C(O)c1ccc2nc(-c3ccc(OCCCCCOc4ccc(-c5nc6ccc(C(=O)O)cc6[nH]5)cc4)cc3)[nH]c2c1	51.2%	130%	189%	57.1%	82.3%	88.6%	16.4%	98.6%
CN(C)CC/C=C1\c2ccccc2Sc2ccc(Cl)cc21	70.7%	86.5%	36.2%	81.5%	62.3%	36.5%	27.4%	69.3%
CN[C@@H](CCCNC(N)=NC/C=C(/C)CCC=C(C)C)C(=O)N(C)[C@@H](CCCNC(N)=NCC=C(C)C)C(=O)N[C@H](C)[C@H](OS(=O)(=O)O)c1ccc(OS(=O)(=O)O)c(COS(=O)(=O)O)c1	98.1%	107%	113%	108%	97.7%	101%	105%	100%
C=C1C(=O)O[C@H]2[C@H]1CC/C(COC(=O)OC/C1=C/CC[C@@]3(C)O[C@H]3[C@H]3OC(=O)[C@@H](CN(C)C)[C@@H]3CC1)=C\CC[C@@]1(C)O[C@@H]21	-15.2% (active)	-1.01% (active)	2.87% (active)	-56.5% (active)	-29.7% (active)	-72.7% (active)	79.8%	37.9%
COc1ccc(-c2cc3ccc(N(C)C)cc3nc2N)c(F)c1	24.3%	18.8%	13.9%	42.5%	14.7%	19.3%	51.8%	35%
CCC(CC(C)C)Nc1ccc(NC(CC)CC(C)C)cc1 (stereo unspecified)	69.2%	97.1%	107%	84.2%	89.5%	59.2%	95.6%	63.2%
CCN(CC)C(=O)C1CCN(C(=O)c2ccccc2)CC1	98.4%	93.8%	104%	101%	96.6%	99.2%	106%	101%
O=C1C(Cl)=C(Nc2cccc3cc4ccccc4nc23)C(=O)c2ccccc21	37.9%	91.7%	59%	31.1%	20.1%	17%	50.7%	52.3%
COc1ccc(-c2nn(-c3ccc(NC(=O)Nc4ccc(Cl)c(C(F)(F)F)c4)cc3)cc2-c2ccncc2)cc1Cl	24.7%	0.583% (active)	-16.6% (active)	3.24% (active)	7.96% (active)	-7.68% (active)	11.3%	0.474% (active)
CCOC(=O)NNc1nncc2ccccc12	94.8%	113%	100%	104%	105%	106%	103%	101%
CCCC(=O)Oc1ccc(/C(=C(\C)c2ccc(OC)cc2)c2ccc(OCCN3CCCCC3)cc2)cc1	32.7%	82.2%	84.2%	87.5%	28.3%	55.7%	91%	75.6%
O=c1nc(N2CCOCC2)oc2c(-c3cccc4ccccc34)cccc12	79.7%	85.3%	101%	97.9%	89.8%	96.7%	109%	87.3%
NC(=O)C1=C[C@H]2[C@H]3C=C[C@@]2(O)C(=O)O[C@@H]3O1	38.2%	64.2%	36.9%	40.3%	21.6%	18.4%	91.6%	84.9%
CCc1c(C)c2cc(-n3c(-c4ccc(OC)cc4)csc3=N)c(O)c(C)c2oc1=O	-0.0975% (active)	5.21% (active)	0.357% (active)	22.9%	9.39% (active)	8.8% (active)	36.2%	12.7%
